# From PubChem BioAssay (EPA / NIEHS)
# Where “and” joins values, the source holds several entries; their conditions need not be identical. Identical values can stand only once. The source holds several records for some structures; these can differ, active in one and inactive in another. Calls of active or inactive are those of the source. Rule for the calls: active = hit-call score of the fitted dose curve at least 0.9, where 1 is the maximum; inactive = score below 0.9.
# Assay: ATG_E_Box_CIS: Attagene CIS-FACTORIAL HepG2 Assay for human Enhancer Box (E-box) (AID 2282936)
# Conditions: HepG2 E-box cis-reporter transcription, actives raise or lower the signal
# Outline: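 Cells: HepG2 (human liver), transient MRTU transfection. Exposure 24 h. RNA → oligo(dT) RT → PCR → 6-FAM label → HpaI → CE. Activity fitted both directions relative to DMSO.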
Structure (SMILES),outcome,AC50
COC(=O)CCCC(=O)OC,inactive,
OCC(CO)n1cnc(-c2ccc(F)cc2)c1-c1ccnc(Oc2ccccc2)n1,inactive,
CCCC(=O)O,inactive,
CC(=O)[C@@]1(O)CC[C@H]2[C@@H]3CCC4=CC(=O)CC[C@]4(C)[C@H]3CC[C@@]21C,inactive,4.34 µM (active) and 27 µM (active) and 33.6 µM (active)
CCc1nc(N)nc(N)c1-c1ccc(Cl)cc1,inactive,
O=C1NC(=O)C(c2ccccc2)(c2ccccc2)N1,inactive,
Oc1ccccc1O,inactive,
CCCCCCCCCC[N+](C)(C)[O-],inactive,

# Assay: ATG_M_61_CIS: Attagene CIS-FACTORIAL HepG2 Assay for M61 Transcription Factor (Internal Marker) (AID 2282937)
# Conditions: HepG2 Attagene CIS-FACTORIAL M61 internal marker reporter; actives raise or lower the signal
# Outline: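 Human liver HepG2, transient MRTU transfection (cis promoter elements), 24 h compound. Total RNA → oligo(dT) RT → PCR → FAM label → HpaI → CE. Internal background marker; bidirectional fitting, DMSO = baseline.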
row,Structure (SMILES),outcome
1,COC(=O)[C@H]1[C@H]2C[C@@H]3c4[nH]c5cc(OC)ccc5c4CCN3C[C@H]2C[C@@H](OC(=O)c2cc(OC)c(OC)c(OC)c2)[C@@H]1OC,inactive
2,CC(COCC(C)OC(=O)c1ccccc1)OC(=O)c1ccccc1 (stereo unspecified),inactive
3,COc1ccc(C(=O)Nc2nc3ccccc3c(NCc3ccccc3)c2C#N)cc1,inactive
4,Oc1ccc(O)cc1,inactive
5,O=C1O[C@H]([C@H](O)CO)C(O)=C1O,inactive
6,O=[Si]=O,inactive
7,O=C(O)c1cccnc1,inactive
8,CC(=O)O,inactive
9,Cc1ccc(C(C)(C)C)c(O)c1,inactive
10,NC1CCCCC1,inactive
11,CC(C)(O)c1ccc(CNC(=O)c2cccnc2Oc2ccc(F)cc2)cc1,inactive
12,C/C=C/C=C/C(=O)O,inactive
13,CC(C)(C)c1ccccc1,inactive
14,S=c1[nH]c2ccccc2s1,inactive
15,O=C(NS(=O)(=O)/C=C/c1cccs1)c1ccc(F)cc1Br,inactive
16,O=C(N[C@@H](c1ccccc1)[C@@H]1CCCCN1)c1cccc(C(F)(F)F)c1Cl,inactive
17,CCOCCOCCO,inactive
18,CC(C)c1cccc(C(C)C)c1,inactive
19,Nc1nc(Cl)nc2c1ncn2[C@H]1C[C@H](O)[C@@H](CO)O1,inactive
20,CCN(CC)CCOc1ccc(C(=C(Cl)c2ccccc2)c2ccccc2)cc1,inactive
21,COC(=O)CCCC(=O)OC,inactive
22,OCC(CO)n1cnc(-c2ccc(F)cc2)c1-c1ccnc(Oc2ccccc2)n1,inactive
23,CCCC(=O)O,inactive
24,CCc1nc(N)nc(N)c1-c1ccc(Cl)cc1,inactive
25,O=C1NC(=O)C(c2ccccc2)(c2ccccc2)N1,inactive
26,Oc1ccccc1O,inactive
27,CCCCCCCCCC[N+](C)(C)[O-],inactive
